# Compounds without any hit were thinned out: in the full panel of roughly 79,000, 15% have a hit. A number with no mark means an inactive call. Cut-off read from the data, not from the text of the source: active = growth inhibition above about 70%; inactive = the rest.
# Assay: NCI Yeast Anticancer Drug Screen. Data for the mlh1 rad18 strain (AID 175)
# Settings: S. cerevisiae mlh1 rad18 strain growth inhibition; at 50.0 µM; hits give high values
# Outline: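 Vehicle-treated cultures served as the reference for growth inhibition in a yeast strain carrying DNA damage repair alterations exposed to each compound.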
row,SMILES,growth inhibition [%]
1,CCOC(=O)c1ccc(-n2cnc(-c3ccc([N+](=O)[O-])cc3)c2)cc1,-16.2
2,CCCCCC#CC(=O)OCC,15.8
3,CCN(CC)Cc1cc(NC(C)=O)ccc1O,2.3
4,Cc1ccc(N=C(C(=O)c2ccccc2)C(Nc2ccc(C)cc2)C(=O)c2ccccc2)cc1 (stereo not drawn),10.7
5,CCCCCCCCCCCCCCCSc1ccc2ccccc2c1,-13.5
6,CCOC(=O)c1c[nH]n(Cc2ccccc2)c1=O,-1.2
7,O=C(c1cccc(F)c1)c1ccccc1Cc1ccccc1,-11.4
8,Cc1cc(N(CCC#N)CCC#N)ccc1/C=C1\N=C(c2cc([N+](=O)[O-])ccc2Cl)N(c2cccc(Cl)c2)C1=O,-29.2
9,CCOC(=O)C1=C(C)NC(=O)NC1c1ccc(N(C)C)cc1 (stereo not drawn),29.1
10,CCN(c1ccccc1)S(=O)(=O)c1cc(N)ccc1C,4.55
11,CCOC(=O)CCCCCCCCCC[N+](CC)(CC)CC(=O)c1ccc(NC(C)=O)cc1,-0.1
12,CCC(=S)Nc1ccc(Cl)cc1,-35.4
13,c1ccc2nc3ccccc3cc2c1,5.95
14,CCOC(=O)/C(C)=C/CC1=C(O)c2ccccc2C(=O)C1=O,16.8
15,Cc1cc2nnn(C3CCCCO3)c2cc1C (stereo not drawn),-31.7
16,O=C1OCC=C1COC1OC(CO)C(O)C(O)C1O (stereo not drawn),-41.7
17,COC1=CC(=O)C(C)=CC1=O,7.5
18,CC1CCC2(OC1)OC1CC3C4CCC5CC(O)CCC5(C)C4CC(=O)OC3(C)C1C2C (stereo not drawn),2.2

# Reference: PubChem BioAssay (NCI)
